Source: PubChem (National Center for Advancing Translational Sciences (NCATS))
KB-3-1 tox = KB-3-1 parental cell cytotoxicity | KB-3-1 viability, CellTiter-Glo ATP luminescence, 72 h | Potency, µM (series often up to 46.1 µM), most hits filed as cytotoxic | 400,000 compounds, 1.4% hits | AID 1347075; note: % is set by controls: 0 for no effect and ±100 for the full control effect; nearly all actives have a fitted effect of over 60% in size
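72 h, 37 °C compound treatment of KB-3-1 parental cells; CellTiter-Glo added, 10 min, luminescence read. Data corrected against DMSO-only plates and normalized before curve fitting.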
KB-V1 MDR tox = kills drug-selected multidrug resistant KB-V1 cells | KB-V1 MDR cells viability, CellTiter-Glo, 72 h | Potency, µM (doses to about 46.1 µM), most hits filed as cytotoxic | 400,000 compounds, 3.4% hits | AID 1347076; note: % is set by controls: 0 for no effect and ±100 for the full control effect; nearly all actives have a fitted effect of over 60% in size
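Potencies derive from concentration-effect curves fitted to normalized luminescence (CellTiter-Glo) of KB-V1 cells treated for 72 h at 37 degrees C in phenol-red-free DMEM containing 10% FBS.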
MCF10A rerep = DNA re-replication induction in MCF 10a cells; MCF 10A DNA re-replication, Hoechst nuclear intensity, 48 h; Potency, µM (titrated, usually from 46.1 µM), for inactives: top-dose activity, positive = re-replication, most hits filed as activators; 350,000 compounds, 2.9% hits; note: % of control where 0% means no effect; nearly all actives have a fitted effect of over 50% in size
ELG1 repair inh = inhibitors of ELG1-dependent DNA repair in HEK293T cells; HEK293T ELG1-luciferase reporter, luminescence, 16 h; DNA damage induced by 5-fluorouridine; Potency, µM (series often up to 46.1 µM), for inactives: at the top dose activity change, negative = inhibition, most hits filed as inhibitors; AID 504467; 330,000 compounds, 2.3% hits; note: % is set by controls: 0 for no effect and ±100 for the full control effect; nearly all actives have a fitted effect of over 55% in size
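Reporter activity after DNA damage by 5-fluorouridine is monitored. Compound-treated cells incubate 16 hr at 37 °C, then ONE-Glo is added for 30 min before luminescence reading.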
SW480 rerep = induces DNA re-replication in SW480 colon adenocarcinoma cells | SW480 DNA re-replication, Hoechst DNA content imaging, 48 h | Potency, µM (top dose mostly 46.1 µM), without a hit: at the top dose re-replication activation, hits mostly activators | 340,000 compounds, 1.8% hits | AID 624297; note: % of control where 0% means no effect; nearly all actives have a fitted effect of over 55% in size
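Treated cells incubate 48 hr (37 C, 5% CO2), are stained 40 min with Hoechst, and nuclear fluorescence is enumerated; a rise in nuclei with high DNA signal marks re-replication.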
* = called active by the depositor; i = inactive; u = inconclusive; x = no result given; ! = repeats disagree; [ ] = another dose, or the depositor's remark. Only some compounds are listed: those with a hit (about 8.1% of all), similar ones and a draw of the others. Calls come from the whole dose curve; as a rule, active = well fitted curve in the direction sought with a large enough effect; inconclusive = small, poorly fitted or top-dose-only effect, or another doubt; inactive = no such curve, though single readings can be large; an effect the other way counts as inactive or inconclusive. Potency is the fitted concentration of half-maximal effect.

SMILES	KB-3-1 tox	KB-V1 MDR tox	MCF10A rerep	ELG1 repair inh	SW480 rerep
COc1ccc(S(=O)(=O)Nc2cccc(S(=O)(=O)N3CCCCCC3)c2)cc1	i	i	-5.8%	-8.3%	8.1%
O=C(NCCCN1CCOCC1)c1ccc(Sc2ccccc2Cl)c([N+](=O)[O-])c1	u	13µM*	u	u	u
O=C(c1ccc(Cn2c(=S)[nH]c3ccccc3c2=O)cc1)N1CCN(c2ccccn2)CC1	i	u	u	10.3µM*	u
CCSc1nnc(NS(=O)(=O)c2ccc(C)cc2)s1	i	i	-3.3%	6.4%	-0.2%
CC(=O)Nc1ccc(NC(=O)Nc2ccccc2)cc1	i	u	0.1%	u	-2.7%
CC1CCCC(C)N1c1ccc(S(=O)(=O)N2CCOCC2)cc1Cl (stereo unspecified)	i	u	8.2µM*	-8.5%	u
Clc1ccc2nc(-c3ccc4c(c3)OCO4)cn2c1	u	u	u	u	23.1µM*
Nc1c(C(=O)NCc2ccc(Cl)cc2)sc2nc3c(c(C(F)(F)F)c12)CCC3	i	14.6µM*	4.5%	3.6%	u
COc1ccc2nc(C)cc(NCc3cccc(C(F)(F)F)c3)c2c1	i	u	20.6µM*	-12.5%	23.1µM*
O=C(NCc1ccccn1)C1CCN(S(=O)(=O)N2CCC3(CC2)OCCO3)CC1	i	i	u	-12.7%	11.6µM*!
CC(=O)c1c(C)[nH]c(C(=O)Nc2cccc(S(=O)(=O)N(C)C)c2)c1C	i	i	4.8%	u	2.5%
COc1ccc(-c2nc(NC(=O)Cn3cnnn3)sc2C)cc1	i	i	2.06µM*	6.1%	2.6%
CCCCC(CC)CO (stereo unspecified)	i	i	6.8%	-12.1%	-68.7%
CC[C@]1(c2ccccc2OC)ON(c2ccccc2C(F)(F)F)C1=O	23.1µM*	u	u	u	u
CC1CCCN(CCOCCOc2ccc(Cl)cc2Br)C1 (stereo unspecified)	u	16.4µM*	23.2%	-2.1%	u
NS(=O)(=O)c1ccc(CCNC(=O)c2ccc(C(=O)c3ccccc3)cc2)cc1	i	i	-1.5%	-5.6%	-12.4%
COc1cc(-c2nnc(SCC(=O)N3c4ccccc4Sc4ccccc43)o2)cc(OC)c1OC	u	i	u	7.31µM*	1.1%
CC(C(=O)NC1CCCC1)N(C(=O)Cn1nnc(-c2ccc(F)cc2)n1)c1ccccc1F (stereo unspecified)	i	u	19.3%	16.4µM*	-18.2%
COc1cc(/C=N/N2C(=O)C3C4c5ccccc5C(c5ccccc54)C3C2=O)ccc1O (stereo unspecified)	i	10.3µM*	0.4%	u	-1.9%
CCc1noc(C)c1C(=O)OC(C)C(=O)c1c(C)[nH]c2ccccc12 (stereo unspecified)	i	u	-0.8%	1.5%	-5.6%
CC(C)C(=O)Nc1cccc(COc2cccc(CN(Cc3ccccc3)C(=O)OC(C)(C)C)c2)c1	u	u	1.84µM*	x	4.2%
COc1cccc(-c2nc(CS(=O)(=O)CC(=O)NCCc3ccc(C)cc3)c(C)o2)c1	i	i	6.3%	-4.3%	1.9%
CCCn1c2ccc(C)cc2c2n[nH]c(=S)nc21	i	i	1.5%	0.5%	14.6µM*
CCn1cc(C(=O)O)c(=O)c2cc(F)c(N3CCN(C(=S)Nc4ccccc4OC)CC3)cc21	u	i	0.5%	-7.4%	-1.7%
O=C(NCc1ccc(F)cc1)c1ccc(S(=O)(=O)N2CCCC2)cc1	i	u	x	x	x
SMILES	KB-3-1 tox	KB-V1 MDR tox	MCF10A rerep	ELG1 repair inh	SW480 rerep
COc1ccc(F)c(CN2CCCC(CO)(Cc3cccc(Cl)c3)C2)c1 (stereo unspecified)	i	i	15.9%	5.2%	5.7%
COc1cc(C(=O)N2CCN(C3=NS(=O)(=O)c4ccccc43)CC2)cc(OC)c1OC	i	i	x	x	x
Cc1c(O)ccc(C(=O)CN2C(=O)c3ccccc3C2=O)c1O	i	u	13.1%	10.1%	-1.8%
O=C(Nc1cccc(Cl)c1)N1CCSc2cc(Cl)ccc21	i	18.4µM*	2.9%	-8.7%	1.3%
Cc1ccc(N(CC(=O)NCC2CCCO2)S(=O)(=O)c2ccc(Cl)cc2)cc1C (stereo unspecified)	i	i	1.0%	-0.7%	-7.4%
Cc1ccc(NC(=O)N2CCCCCC2)cc1C	i	i	3.0%	u	-4.1%
CCSc1nnc(-c2cc(Br)ccc2N)c(=O)[nH]1	i	i	2.2%	-8.2%	-12.2%
COc1ccc(NC(=O)CN2CCN(S(=O)(=O)c3ccc(Cl)cc3)CC2)cc1	i	16.4µM*	7.9%	-0.3%	9.0%
Cc1cc(N(C)NC(=S)Nc2ccccc2)nc(C)n1	i	i	2.4%	-3.9%	1.84µM*
CCCCNC(=O)Cc1ccc(Br)cc1	i	i	-34.2%	-1.8%	9.7%
Cc1cccc(CCNC(=O)C2CCN(S(=O)(=O)c3c(C)noc3C)CC2)c1	i	i	20.0%	0.3%	u
O=[N+]([O-])c1cc(O)c2ncccc2c1	u	18.4µM*	u	2.59µM*	-26.8%
COc1ccc(N(CC(=O)NCC2CCCO2)S(=O)(=O)c2ccc(C)cc2)cc1OC (stereo unspecified)	i	20.6µM*	5.4%	-2.7%	20.1%
Cc1ccc2nc(-c3ccc(NC(=S)NC(=O)C(C)C)cc3)sc2c1	i	i	2.4%	u	3.3%
CCCCNC(=O)CSc1nc2ccc(Nc3nc(N4CCOCC4)nc(N4CCOCC4)n3)cc2s1	i	i	u	5.8µM*	6.1%
Cn1nccc1C(=O)Nc1sc2c(c1C(N)=O)CCCC2	i	u	1.3%	-1.5%	-9.7%
Cn1c(SCC(=O)N2CCCC2)nc2ccccc21	i	i	-3.1%	-10.8%	2.5%
CCN1C(=O)C(C)S/C1=N\S(=O)(=O)c1ccc(Cl)s1 (stereo unspecified)	i	i	-0.7%	-3.1%	-5.8%
O=S(=O)(Nc1c(F)cccc1F)c1ccc(Cl)nc1	i	i	-16.9%	u	0.92µM*
CC(C)c1ccc(S(=O)(=O)N2CCN(C(=O)CCNS(=O)(=O)c3ccccc3F)CC2)cc1	i	i	1.8%	-5.2%	-15.4%
O=C(Nc1ccc(F)cc1)c1cc(S(=O)(=O)N2CCOCC2)cs1	i	i	-0.5%	-18.1%	u
O=C(COC(=O)c1cncc(Br)c1)Nc1ccc(N2CCCCC2)cc1	i	i	-3.5%	u	-9.8%
CCCC[n+]1c2ccccc2cc2ccccc21	16.4µM*	i	2.9%	u	u
Cc1ccc2cccc(NS(=O)(=O)c3ccccc3)c2n1	u	u	3.26µM*	-6.2%	u
COc1cccc(NC(=O)c2sc(NC(=O)c3ccncc3)nc2C)c1	i	u	3.6%	-23.9%	-28.9%
